Experimental data as given in ChEMBL document CHEMBL3988442, “University of Dundee, Small-Polar-MMV Screening Library” (2021).
Among all 48,000 compounds or so, about 13,000 (27%) showed an effect of 50% or more. Some of the results follow.

test system: Wolbachia pipientis; assay: Anti-Wolbachia Cell-Based Screen; assay type: functional; design: scale not given: in the data most compounds retested in dose-response had high values; conditions: 5 µM

| Structure (SMILES) | Percent Effect [%] |
| --- | --- |
| O=C(Cc1ccn[nH]1)Nc1cncc(Br)c1O | -6.696 |
| O=C1CCC2(CCN(S(=O)(=O)c3ccccc3)CC2)N1CC1CC1 | -5.701 |
| CC(C)O[C@H]1CN(C(=O)CCN2CCCCO2)C[C@@H]1O | -9.995 |
| O=C(CCOc1ccccc1Cl)N1CCN(c2cnccn2)CC1 | 81.46 |
| Cc1cc(C(=O)N2CCn3nc(C(=O)NC4CC4)cc3C2)nc(C)n1 | 5.79 |
| COc1cccc(-c2ccc(CNC(=O)c3ccc(=O)n(C)c3)cc2)c1 | 0.1145 |
| COc1ccc2c(c1)CCCN2Cc1nc2c(cnn2C)c(=O)[nH]1 | -6.912 |
| CCC(=O)Nc1cc(Cl)ccc1C(=O)N(C)Cc1noc(CC)n1 | -2.438 |
| COc1cccc(COCC(=O)NC2CCN(CC(N)=O)CC2)c1 | 5.2 |
| CCOc1ncnc2c1CCN(Cc1csc(C)n1)CC2.O=C(O)C(F)(F)F | 7.701 |
| CC(=O)Cn1nc(-c2ccccc2F)ccc1=O | 119.2 |
| COc1ccc(OC2CCN(C(=O)C(C)Cn3cccn3)CC2)cc1 (stereo not drawn) | -7.925 |
| c1ccc(COCCN2CCc3[nH]cnc3C2c2ccoc2)cc1 (stereo not drawn) | 3.153 |
| Cc1oncc1S(=O)(=O)N1CCCC(C)(Cc2ccc3c(c2)OCO3)C1 (stereo not drawn) | -3.14 |
| Cc1nc(N2CCCC2)nc(C)c1NS(=O)(=O)c1ccccc1F | -5.726 |
| CCCC(=O)NC1CCCN(c2cncc(Br)c2)C1 (stereo not drawn) | 2.547 |
| Cc1cc(S(=O)(=O)N2CCOCC2C#N)ccc1F (stereo not drawn) | -3.602 |
| Cc1cc(C)n(CC2CCCN2C(=O)c2c[nH]c(=O)c(Cl)c2)n1 (stereo not drawn) | 130 |
| O=C(c1cc(Br)ccc1-n1cnnn1)N1CCCC1 | 113.6 |
| O=C(NC1CC2(CCN(CCO)CC2)c2ccccc21)c1ccsc1.O=C(O)C(F)(F)F (stereo not drawn) | -2.437 |
| CN1C[C@@H]2COC[C@]2(C(=O)NCCc2cccs2)C1.O=C(O)C(F)(F)F | -4.441 |
| Cc1cc(F)ccc1CNCc1cccc(C(=O)N2CCCC2)c1 | 100.5 |
| Cc1nnc(NC(=O)NCc2ccc(F)cc2)s1 | 93.84 |
| O=C(COCC(F)(F)F)Nc1nncs1 | 9.109 |
| O=C(NCc1ccccc1)NCC(O)c1cccc(F)c1 (stereo not drawn) | 95.34 |
| CCn1nc(CNC(=O)C2CCCN(C(=O)COC)C2)c2ccccc21 (stereo not drawn) | -19.96 |
| O=C(c1cccc(Cl)c1)C1CCCN(c2nnc(C3CCC3)o2)C1 (stereo not drawn) | -5.901 |
| CNCC(=O)N1CCCC(c2ccnc(Nc3cnccn3)n2)C1 (stereo not drawn) | 90.62 |
